Only some compounds are listed: those with a hit (about 17% of all), similar ones and a draw of the others.
HT1080NT lethal = kills 2HG-producing HT-1080-NT fibrosarcoma cells | 360,000 tested, 1.6% active | Potency, µM (highest dose often 46.1 µM), for the others: at the top dose activity, negative = less viability, actives largely listed as cytotoxic | HT-1080-NT fibrosarcoma viability, CellTiter-Glo ATP luminescence, 48 h;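 note: NT is the 2HG producing partner of a matched IDH1 knockdown line; 0% = DMSO-treated cells and -100% = media-only wells without cells; nearly all actives have a fitted effect of over 55% in size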
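HT-1080-NT fibrosarcoma cells (2HG-overproducing), 750 cells/well in RPMI with 5% FBS, dosed after 2 h and incubated 48 h at 37C. CellTiter-Glo luminescence normalized to DMSO and no-cell wells; concentration-response curves fitted and classed.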
TGFb SMAD3 inh = blocks TGF-b signaling. HepG2 CAGA-GFP TGF-b/SMAD3 reporter, GFP fluorescence, 18 h; TGF-beta stimulated, 500 pg/mL final. Potency, µM (doses to about 46.1 µM), without a hit: top-dose activity, negative = inhibition, hits mostly inhibitors. 410,000 tested, 1.2% active. AID 588855; note: % is set by controls: 0 for no effect and ±100 for the full control effect; nearly all actives have a fitted effect of over 65% in size
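GFP signal (ex488/em500-530) from TGF-beta-stimulated HEPG2 CAGA-GFP cells, 500 pg/mL final, 18 h at 37 degrees C in DMEM plus 1% FBS, normalized to unstimulated and DMSO-stimulated controls.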
DT40 TDP1 CPT = growth inhibition of DT40 Tdp1-/-;hTDP1 cells with camptothecin (screen for TDP1 inhibitors); Potency, µM (titrated, usually from 46.2 µM), without a hit: at the top dose activity change, negative = growth inhibition, usual class: inhibitors; 420,000 tested, 12% active; chicken DT40 Tdp1-/-;hTDP1 cells + 20 nM CPT, ATP luminescence, 48 h; note: % is set by controls: 0 for no effect and ±100 for the full control effect; nearly all actives have a fitted effect of over 55% in size
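Cell growth measured by CellTiter-Glo luminescence after a minimum 48 h, 37 C compound exposure with 20 nM CPT in Tdp1-knockout DT40 cells stably expressing hTDP1, seeded 400/well; qHTS titration format.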
HT1080 IDH1KD tx = toxicity to HT-1080 IDH1 knockdown cells (counter line); HT-1080 IDH1 knockdown viability, ATP luminescence, 48 h; 360,000 tested, 2% active; Potency, µM (highest dose often 46.1 µM), for the others: at the top dose activity, negative = toxicity, usual class: cytotoxic;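 note: 0% = DMSO wells and -100% = cell-free medium wells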
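CellTiter-Glo luminescence after 48 h compound exposure at 37 degrees C of IDH1-knockdown HT-1080 cells in 5% FBS RPMI. %Activity scaled between DMSO wells and cell-free media wells, with curves fitted and assigned curve classes.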
HepG2 viability = HepG2 cytotoxicity, counter-screen for TGF-b inhibitors; 410,000 tested, 0.76% active; Potency, µM (titrated, usually from 46.1 µM), for the others: at the highest dose activity change, negative = cytotoxicity, actives largely listed as cytotoxic; HepG2 CAGA-GFP viability, ATP luminescence, 18 h
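CellTiter-Glo luminescence gave cytotoxicity after 18 hours at 37 degrees C. The cells were HepG2 CAGA-GFP in 1% FBS DMEM, stimulated with 500 pg/mL TGF-beta after compound addition. %Activity was normalised to no-cell wells (complete cell-killing) and DMSO (no toxicity), and curves were fitted and classified.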
TDP1 cell noCPT = qHTS for Inhibitors of human tyrosyl-DNA phosphodiesterase 1 (TDP1): qHTS in cells in absence of CPT. DT40 Tdp1-/- hTDP1 cells, no CPT, ATP luminescence, 48 h. 420,000 tested, 15% active. Potency, µM (highest dose often 46.2 µM), without a hit: at the highest dose activity change, negative = growth inhibition, usual class: inhibitors. AID 686978, 2013; note: % is set by controls: 0 for no effect and ±100 for the full control effect; nearly all actives have a fitted effect of over 55% in size
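No-CPT arm: Tdp1-/-;hTDP1 DT40 cells (400/well) plus compounds, incubated ≥48 hr at 37 °C. Readout CellTiter-Glo luminescence.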
* = called active by the depositor; ? = inconclusive; nt = no result shown. Calls come from the whole dose curve; as a rule, active = well fitted curve in the direction sought with a large enough effect; inconclusive = small, poorly fitted or top-dose-only effect, or another doubt; inactive = no such curve, though single readings can be large; an effect the other way counts as inactive or inconclusive. Potency is the fitted concentration of half-maximal effect.

SMILES | HT1080NT lethal | TGFb SMAD3 inh | DT40 TDP1 CPT | HT1080 IDH1KD tx | HepG2 viability | TDP1 cell noCPT
CCN(CC)S(=O)(=O)c1ccc(/C=C/C(=O)N(c2ccccn2)C2CCCCC2)cc1 | 8% | -28% | ? | -9% | -17% | 12µM*
CCOc1ccccc1C(=O)NCc1ccc2c(c1)OCO2 | 1% | -7% | -29% | 4% | -4% | -23%
Cc1cccc(NC(=O)Cc2coc3ccc4ccccc4c23)n1 | ? | -7% | 10µM* | 7.1µM* | -25% | 16µM*
COc1ccc(Cl)c2c1[nH]c1nc(SCc3ccccn3)nnc12 | -21% | ? | ? | -26% | 5% | 26µM*
Cc1cccc(-c2ccc3[nH]c4c(c3c2)CCN2C[C@@H]([C@H](C)O)[C@@H](N(C)C(=O)NC3CCCCC3)C[C@@H]42)c1 | ? | ? | 13µM* | ? | -37% | ?
CC1=C(C(=O)N(C)C)CC(CC(=O)NCC2CCCCC2)C(=O)N1CCCN1CCCC1=O (configuration not stated) | 8% | 2% | 8% | 11% | -4% | 13%
CC(C)N(Cc1ccccc1)S(=O)(=O)c1cccs1 | 4% | -4% | -27% | -1% | 9% | 26µM*
c1ccc(C(Cc2nc(-c3ccncc3)no2)c2ccccc2)cc1 | 1% | 0% | 18µM* | -17% | -24% | ?
CCn1c(SCc2ccccc2)nc2cc(S(N)(=O)=O)ccc21 | -17% | -10% | -24% | 0% | -20% | ?
COc1ccc(CN(C)S(=O)(=O)c2c(C)noc2C)cc1OC | -5% | 4% | -7% | -1% | -37% | -15%
Cn1c(N)c(Br)c(-c2ccc(F)cc2)c(C#N)c1=O | -1% | 5% | 0% | -15% | -2% | -15%
Fc1ccc(CNc2ccc(N3CCN(Cc4ccccc4)CC3)cc2)cc1 | -27% | -27% | ? | -15% | -13% | ?
O=C(N/N=C/c1ccccn1)c1cc(-c2ccncc2)nc2ccccc12 | 9% | 9% | ? | 14% | 11% | ?
COc1ccc(NC(=O)CSC2CC(=O)N(c3ccc4c(c3)OCCO4)C2=O)cc1 (configuration not stated) | 0% | -11% | 21µM* | -9% | -2% | 23µM*
CNC(=S)N(Cc1cccs1)Cc1cc2cc(OC)ccc2[nH]c1=O | -1% | 24% | ? | -8% | 14% | ?
CCCc1[nH]nc2c1C(c1ccc(OC)c(CSC3=NCCS3)c1)C(C#N)=C(N)O2 (configuration not stated) | -22% | ? | ? | ? | -27% | 21µM*
CN(C)S(=O)(=O)c1ccc(C(=O)N2CCC(c3nc4ccccc4o3)CC2)cc1 | -5% | 0% | -29% | -10% | -20% | ?
Cc1ccc(-c2nc(N/N=C/c3cccnc3)c3ccccc3n2)cc1 | 11µM* | ? | 23µM* | ? | 14µM* | 18µM*
O=C(Cc1ccc(Cl)cc1)Nc1ccccc1N1CCOCC1 | 1% | 0% | ? | 2% | -16% | 16µM*
Cc1nc(SCCc2nc3ccccc3[nH]2)c2oc3ccccc3c2n1 | nt | 11% | nt | nt | -6% | nt
COC(=O)c1ccc2c(=O)n(C3CCCCC3)c(SCC#N)nc2c1 | 0% | -4% | 12µM* | -11% | -2% | 23µM*
O=C(OCC#Cc1c(COC(=O)c2ccccc2)nnn1Cc1ccccc1)c1ccccc1 | -6% | 1% | 18µM* | 2% | 5% | ?
CC(=NNC(=S)N(Cc1ccccn1)Cc1ccccn1)c1cnccn1 | ? | ? | 0.58µM* | 0.58µM* | -44% | 0.82µM*
Cc1ccc(C)c(N2CCN(C(=O)c3cc(S(=O)(=O)N4CCCCC4)cn3C)CC2)c1 | nt | 16% | 21µM* | nt | 1% | 18µM*
COc1ccc2nc(C)cc(N/N=C/c3cccc(OC)c3O)c2c1 | ? | ? | ? | 16µM* | -101% | ?
SMILES | HT1080NT lethal | TGFb SMAD3 inh | DT40 TDP1 CPT | HT1080 IDH1KD tx | HepG2 viability | TDP1 cell noCPT
CCOC(=O)c1c(C)n(CC(O)c2ccccc2)c2ccc(O)cc12 (configuration not stated) | -20% | ? | ? | -22% | -21% | 18µM*
Cn1ncc(N=Cc2c(O)ccc3ccccc23)c1C(=O)N1CCOCC1 | 1% | -2% | 1% | 4% | -12% | -20%
O=C(CN1CCOCC1)N1CCN(c2nnc(-c3ccccc3)c3ccccc23)CC1 | 7% | -1% | ? | 10% | 8% | -20%
O=c1c(-c2nnc(SCc3ccc(Cl)c(Cl)c3)o2)cccn1Cc1ccccc1 | -5% | -9% | ? | 0% | -12% | 21µM*
CC(=O)Nc1ccc(C(=O)N2CCCCC2c2cc(C(=O)NCc3ccc(F)cc3)no2)cc1 (configuration not stated) | 19% | -2% | -4% | 2% | 0% | -19%
O=C(c1ccc2c(c1)N(Cc1ccccc1F)C(=O)c1ccccc1S2(=O)=O)N1CCN(c2ccccn2)CC1 | nt | 0% | 26µM* | nt | 1% | 21µM*
CCOc1ccc(NC(=O)Cn2c(=O)cc(C)c3c(C)nn(-c4cccc(Cl)c4C)c32)cc1 | nt | -1% | 26µM* | nt | -3% | 13µM*
CC1(C(=O)NC(=S)NNC(=O)c2ccncc2)CCCCC1 | -19% | ? | 13µM* | ? | -26% | 16µM*
O=C(CSCc1ccc(F)cc1)N1CCN(c2ccc(Cl)cc2)CC1 | nt | ? | 16µM* | nt | -38% | 21µM*
COc1ccc(CCC(=O)N2c3ccccc3N=C(c3ccc(C(F)(F)F)cc3)C2C(=O)NC2CCCC2)cc1 (configuration not stated) | -10% | nt | ? | -23% | nt | 18µM*
O=C(NCc1ccc(F)cc1)c1cc(C2CCCN(C(=O)C3CCCCC3)C2)on1 (configuration not stated) | 14% | -4% | 26µM* | 5% | 0% | ?
COc1ccc(NC(=O)N(C)[C@H]2C[C@H]3c4[nH]c5ccc(-c6ccc(OC)cc6)cc5c4CCN3C(=O)[C@H]2[C@H](C)O)cc1 | 23µM* | ? | 18µM* | 16µM* | -41% | 13µM*
Nc1c(Cl)ncnc1N1CCCC1 | 0% | 19% | 9% | 2% | 21% | -18%
Cc1cc(C)cc(OCC(=O)N(Cc2ccco2)Cc2ccccc2Cl)c1 | nt | nt | 21µM* | nt | -47% | 21µM*

Screens deposited in PubChem BioAssay by National Center for Advancing Translational Sciences (NCATS).
